# Bioassay records: PubChem BioAssay, several laboratories
# CSC inhib: cancer stem cell viability inhibitors, primary screen, luminescence | inhibition, % at 7.5 µM | cancer stem cell-like cells viability | actives 1.1% (n = 300,000); in the data active = inhibition above about 75%; inconclusive = no clear call, values can overlap the other calls; tested in HMLE shEcad cells
# Mdm2-MdmX inh: inhibitors of human Mdm2-MdmX association, primary screen, cell-based, luminescence, split luciferase, SaOS-2, uHTS; Protein Mdm4 (Homo sapiens) + E3 ubiquitin-protein ligase Mdm2 (Homo sapiens), …; actives 3% (n = 330,000); inhibition, % at 8 µM; SaOS-2 split-luciferase Mdm2/MdmX complementation;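 active = inhibition of at least 50% at 8 µM in the primary screen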
# Beta apoptosis: inhibitors of cytokine-induced beta cell apoptosis, primary screen, luminescence | INS-1E cytokine-induced death, ATP luminescence, 48 h; percent of positive-control rescue, neutral wells zero | protection from apoptosis, % (test concentration not listed) | actives 0.8% (n = 300,000) | AID 435005, 2010;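 active = Every replicate reaches about 75%, or at least half do and their mean reaches it too, limit read from the data; inconclusive = At least half of replicates reach the limit but their mean does not; inactive = Under half of replicates reach the limit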;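 also: higher means more ATP so stronger rescue from cytokine killing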
# NR3A LBD binder: binders of NR3A ligand-binding domain, primary screen, biophysical, differential scanning fluorimetry, uHTS; Glutamate receptor ionotropic, NMDA 3A (GRIN3A) ligand-binding domain; Tm shift relative to glycine control, % at 25 µM; actives 2.5% (n = 340,000); NR3A LBD differential scanning fluorimetry, Tm shift; 0% = protein alone, 100% = glycine-bound protein; AID 1259313, 2017;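 active = melting temperature shift of at least 10% of the positive control shift, at one fixed dose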
# Gli-Sufu antag: Gli-Sufu pathway antagonists, primary screen, luciferase luminescence, Sufu-KO-LIGHT cells, uHTS. Sufu-KO-LIGHT fibroblasts, Gli luciferase reporter luminescence. inhibition, % at 5 µM. actives 0.74% (n = 340,000);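 active = inhibition above about 55%, limit read from the data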
# MPTP block: mitochondrial permeability transition pore inhibitors, primary screen, biochemical, isolated mouse mitochondria, absorbance; Ca2+ swelling absorbance, 30 min; inhibition, % at 10 µM; actives 1.4% (n = 360,000); AID 602449, 2012;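 active = inhibition of 50% or more, scaled per plate between neutral and stimulator controls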
# Mdm2 MdmX conf: Mdm2-MdmX complex disruptors, retested hits, confirmation, luminescence, single concentration; actives 55% (n = 10,000); shares compounds with Mdm2-MdmX inh; inhibition, % at 8 µM; Mdm2-MdmX binding, luminescent assay; AID 489028, 2010; in the data active = inhibition above about 40%
# FLuc counter: full-length luciferase signal inhibition, confirmation, counter-screen for Mdm2/MdmX interaction inhibitor project, cell-based, single concentration, SaOS-2. shares compounds with Mdm2-MdmX inh. SaOS-2 full-length luciferase counterscreen, luminescence. inhibition, % at 8 µM. actives 77% (n = 6,200). AID 504607, 2011;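 active = mean inhibition at 8 µM reaching about 37%, which flags the compound as non-specific, limit read from the data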;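 also: p53-null SaOS-2 cells with luciferase driven by a doxycycline-inducible promoter; compound on cells about two nights before reading with doxycycline added after day one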
# Hits are given with their value; . = inactive; ? = inconclusive; / = no result given. Most compounds without a hit are left out; they make up all but 6.6% or so of the library.
SMILES,CSC inhib,Mdm2-MdmX inh,Beta apoptosis,NR3A LBD binder,Gli-Sufu antag,MPTP block,Mdm2 MdmX conf,FLuc counter
NC(=O)c1ccc(NCCc2ccco2)cc1,/,/,/,/,/,.,/,/
Cn1c(=O)c(C(=O)COC(=O)c2cc(C(F)(F)F)nc3c(C(F)(F)F)cccc23)c(N)n(CC2CC2)c1=O,.,77.2,.,/,/,/,.,/
Cc1cc2oc(=O)cc(CN3CCCCCCC3)c2cc1Cl,/,/,/,/,/,.,/,/
Cn1c(SCC(=O)Nc2cccc(Br)c2)nnc1-c1cc2ccccc2o1,/,63,.,.,.,.,.,/
Cc1nn(CC(=O)Nc2cccc(C(F)(F)F)c2)c(=O)c2cccn12,.,.,.,.,.,.,/,/
CC1CCCCN1S(=O)(=O)c1ccc(C(=O)N(CCCN(C)C)c2nc3ccc(Br)cc3s2)cc1 (stereo unspecified),.,76.8,.,.,.,.,.,60.8
CCOC(=O)C1=CN(Cc2ccco2)S(=O)(=O)N(CC)C1c1ccc(F)c(Cl)c1 (stereo unspecified),/,.,/,.,.,.,/,/
O=C(c1cncc(Br)c1)N1CCc2ccccc2C1,.,.,.,15,.,.,/,/
C[C@H](CO)N1C[C@H](C)[C@@H](CN(C)C(=O)Nc2ccc(C(F)(F)F)cc2)Oc2c(NC(=O)Nc3ccc(C(F)(F)F)cc3)cccc2C1=O,106,84,.,28,.,.,.,/
COc1ccc(C2c3ccc4ccccc4c3Oc3ncn(CCCN(C)C)c(=N)c32)cc1 (stereo unspecified),105.1,100.3,111.6,.,.,.,100.2,51.2
CC(=O)N(C1=C(N)C(=O)c2ccccc2C1=O)C(C)C,.,.,.,.,.,.,/,/
O=[N+]([O-])c1cc(-c2ncccn2)c([N+](=O)[O-])s1,?,93,.,.,.,.,42,.
CC(C)N(C(=O)[C@H]1C[C@H](CC(=O)NCc2cccc(C(F)(F)F)c2)C(=O)N2CCc3c([nH]c4ccc(Cl)cc34)[C@]12C)C(C)C,/,94.8,/,.,.,.,40.5,81.3
COc1cccc2sc(N3CCN(c4nc5ccccc5s4)CC3)nc12,.,61.8,.,.,.,.,61.2,80.7
Cc1cc(C)cc(OCC(=O)Nc2nc(-c3cccnc3)cs2)c1,.,78,.,.,.,.,.,/
Cc1c(C)c2cccnc2c2ncccc12,/,85,100,.,92,.,87,.
CCOc1ccc(CC2c3cc(OCC)c(OCC)cc3CCN2C(=O)c2cc(OC)c(OC)c(OC)c2)cc1OCC (stereo unspecified),.,.,.,.,.,.,/,/
COc1cc(NC(=O)c2cccs2)c(C(=O)OCC(=O)NCc2ccccc2)cc1OC,.,58,.,.,.,.,.,/
Cc1sc2ncnc(N/N=C/c3ccc(O)cc3)c2c1C,.,.,.,35.0,.,.,/,/
CCOc1ccc(OCc2cccc(C(=O)O)c2)cc1,.,61,.,.,.,.,94,.
CC(=O)c1ccc(NC(=S)NC(NC(=O)c2ccco2)C(Cl)(Cl)Cl)cc1 (stereo unspecified),.,.,.,.,.,.,/,/
O=C(COc1ccc(Cl)cc1Cl)Nc1ccc(Cl)cn1,.,.,.,.,.,.,/,/
CCc1ccc(N2C(=O)C3CCCN3C2=S)cc1 (stereo unspecified),.,.,.,.,.,.,/,/
CO[C@H]1CN(C)C(=O)c2cc(NC(=O)c3cc(C)on3)ccc2OC[C@@H](C)N(C(=O)C2CC2)C[C@H]1C,/,/,/,/,/,.,/,/
CC(C)(C)N1C(=O)[C@H]2[C@@H](c3ccc(Br)cc3)N3C(=O)N(c4ccc(Br)cc4)C(=O)[C@@]3(Cc3ccccc3)[C@H]2C1=O,.,83,.,.,.,.,89,.
SMILES,CSC inhib,Mdm2-MdmX inh,Beta apoptosis,NR3A LBD binder,Gli-Sufu antag,MPTP block,Mdm2 MdmX conf,FLuc counter
COc1cccc(-c2sc3ccccc3c2-c2ccc(OCCN3CCCC3)cc2)c1,104,100,.,.,.,.,.,/
CNc1nc(Nc2ccc(Br)cc2)nc(N)c1[N+](=O)[O-],.,66.9,.,.,.,.,.,/
CCCCN1C(=O)C(O)(CC(=O)c2ccco2)c2cc(Br)ccc21 (stereo unspecified),.,65.2,.,.,.,.,50.6,74.8
CCOC(=O)c1ccc(Nc2cc(C)nc(-c3ccccc3)n2)cc1,97,56,.,10,.,.,66,57
N#Cc1ccc(C#Cc2ccc3oc4ccccc4c(=O)c3c2)cc1,.,67,.,.,.,.,.,/
CCC(c1ccccc1)c1noc(CCN(CC)CC)n1 (stereo unspecified),/,/,/,/,/,.,/,/
Cc1ccc(CSc2ncnc3ccccc23)cc1,.,.,/,.,.,.,/,/
Cc1noc(C)c1-c1nnc(-c2ccc(C(F)(F)F)cc2)o1,.,.,.,.,.,.,/,/
CCc1nc(Sc2nnnn2-c2ccccc2)c2c3c(sc2n1)CCCC3,.,93,.,.,.,.,84,52
C[C@@H]1CN([C@H](C)CO)C(=O)Cc2cc(NC(=O)Nc3ccccc3)ccc2O[C@@H]1CN(C)Cc1ccc2c(c1)OCO2,.,53,.,.,.,.,.,/
CCN1CCN(Cc2ccc(NC(=O)c3ccc(C)c(NC(=O)c4cccc5[nH]ccc45)c3)cc2C(F)(F)F)CC1,.,55,.,.,.,.,.,/
O=C(Nc1ccc(-c2nc3ccccc3[nH]2)cc1)c1ccc2c(c1)OCO2,.,90,.,30,.,.,67,.
COC(=O)C1=C(NC(=O)COc2ccc3ccccc3c2)CCS1,.,.,.,.,.,.,/,/
COc1cc(OCc2ccccc2)c(C(=O)/C=C/c2ccc3c(c2)OCO3)c(OC)c1OC,.,70.1,.,.,.,.,.,/
CCOC(=O)c1c(NC(=O)CSc2nc3c(c(=O)n(C)c(=O)n3C)n2C(C)C)sc(C)c1C,.,.,.,.,.,.,/,/
Cc1ccc(Nc2c(-c3ccccn3)nc3cccc(C)n23)cc1,?,87,117,.,.,.,91,.
O=c1[nH]c(SCc2ccc(Cl)cc2)nc2ccccc12,.,.,.,.,.,.,/,/
COc1ccc(/C=C/c2cc[n+](C(=O)Cc3ccccc3)cc2)cc1,.,63,.,.,.,.,52,45
COc1ccc(S(=O)(=O)NCc2ccncc2)cc1NC(=O)c1ccccc1,.,.,/,.,.,.,/,/
Cc1cc(C(=O)Nc2nc(-c3ccccn3)cs2)ccc1[N+](=O)[O-],.,63.3,.,.,.,.,64.2,40.3
CCn1c(N2CCN(S(=O)(=O)c3ccc(Cl)cc3)CC2)nc2ccccc21,.,.,.,.,.,.,/,/
NNC(=O)c1ccc(N2CCc3ccccc32)c([N+](=O)[O-])c1,.,.,.,.,.,.,/,/
O=C(Nc1ccc(N2CCOCC2)cc1)Nc1ccc2nc(-c3ccco3)c(-c3ccco3)nc2c1,/,61,.,.,.,.,41,61
